# The panel holds about 83,000 compounds, 20% with a hit somewhere; the sample as a whole holds those more often.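 Percent growth is the endpoint: 0 to 100 indicates growth inhibition (40 means 60% inhibition), 0 means no net growth, and negative values indicate cell death.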 A number with no mark means an inactive call. The source made the active and inactive calls. Rule for the calls: active = growth percent below 10; inactive = the rest.
# System: DU-145 prostate
# Assay: NCI-60 one-dose screen, 48 h (100 = growth as untreated, 0 = no growth, -100 = all killed)
# Details: 10 µM
row,Compound,growth
1,COc1cc(-c2cc(/C=C3\C(=O)Nc4cc(Cl)ccc43)[nH]n2)cc(OC)c1OC,43.8%
2,CCCCCCc1cc(N=Nc2ccc(S(=O)(=O)Nc3cc(C)nc(C)n3)cc2)c(O)cc1O,114%
3,N#CC1=C(Nc2ccccc2Cl)SC(c2ccccc2O)NC1=O (stereo not drawn),117%
4,COc1cc(-c2nc(Nc3nc4ccccc4s3)[nH]c(=O)c2C#N)cc(OC)c1O,113%
5,CCCCCCCCCCCCCCCCCCOCC(COCCOCC[N+]1(CCCCCC(=O)[O-])CCCC1)Oc1ncccn1 (stereo not drawn),77.6%
6,COc1ccc(C2=NN(C(=O)c3ccc(S(C)(=O)=O)cc3)C(c3ccc(OC)c(OC)c3)C2)c(OC)c1 (stereo not drawn),98%
7,COc1ccccc1CNCCCN1C(=O)c2ccc3c4c(ccc(c24)C1=O)C(=O)N(CCCN)C3=O,-95.6% (active)
8,Nc1nc(N)c(NC(=O)CNc2ccc(C(=O)O)cc2)c(N)n1,121%
9,c1ccc(CP(Cc2ccccc2)c2ccccc2)cc1,113%
10,COC(=O)C1(C)Cc2cc(OC(C)=O)c(OC(C)=O)cc2N1 (stereo not drawn),104%
11,CC(=O)OCc1cc(-c2nc3ccccc3[nH]c2=O)nn1-c1ccc(Cl)cc1,110%
12,CC(=O)c1nc2ccccc2n1CCN1CCN(C)CC1,-3.03% (active)
13,COc1ccc(-c2nn(-c3cccc(NC(=O)Nc4ccc(Cl)c(C(F)(F)F)c4)c3)cc2-c2ccncc2)cc1Cl,22.7%
14,COc1cc(C(=O)/C=C/c2cc(-c3cc(OC)c(OC)c(OC)c3)n[nH]2)cc(OC)c1OC,4.4% (active)
15,Cc1cccc(NC2=C(C#N)C(=O)NC3(CCCC3)S2)c1,117%
16,O=C1/C(=C\c2ccc(F)cc2)CN(C(=O)c2ccccc2)C/C1=C\c1ccc(F)cc1,31.7%
17,COc1cc(-c2cc(/C=C3\C(=O)Nc4ccccc43)[nH]n2)cc(OC)c1OC,82.5%
18,COc1cc(/C=C\c2cc(OC)c(OC)c(OC)c2)cc(NS(=O)(=O)c2ccc(Cl)cc2)c1OC,19.8%
19,S=C1SCC(c2ccccc2)S1 (stereo not drawn),125%
20,CCN(CC)Cc1cc(Nc2ccnc3cc(Cl)ccc23)ccc1OC,107%

row,Compound,growth
1,COC(=O)C(C(C[N+](=O)[O-])c1ccccc1)=P(c1ccccc1)(c1ccccc1)c1ccccc1 (stereo not drawn),89.6%
2,O=S(=O)(NCCCNc1nccc(-c2c(-c3ccc(F)cc3)nc3sccn23)n1)c1ccc2ccccc2c1,46.4%
3,CC(=O)N1N=C(c2ccc(Cl)cc2)CC1c1sc(Cl)nc1Cl (stereo not drawn),74.7%
4,O=c1[nH]c2ccc(Cl)cc2c2ccccc12,78.2%
5,COc1ccc(NC2=NC(C)(CO)CS2)cc1 (stereo not drawn),120%
6,N#Cc1ncc(Br)c(NC2CCCCCC2)n1,103%
7,O=C(Nc1cccc(-n2cc(-c3ccncc3)c(-c3cc(O)cc(Cl)c3)n2)c1)Nc1ccc(Cl)c(C(F)(F)F)c1,18.7%
8,Nc1ncn(C2OC(CO)C(O)C2O)c(=O)n1 (stereo not drawn),-9.86% (active)
9,O=C(Nc1nc(-c2ccccc2Cl)cs1)c1cc(-c2ccc(Cl)cc2)nc2ccc(Cl)cc12,32%
10,Nc1c(C(=O)Nc2cccc(F)c2)sc2nc3c(cc12)C(=O)CCC3,-12.7% (active)
11,COc1ccc(-c2cc(/C=C3\C(=O)Nc4ccc(Cl)cc43)[nH]n2)cc1OC,76.4%
12,O=C1CC[C@@H]2CCCC[C@@H]2C1,123%
13,COc1ccc2c(c1)O/C(=C\c1ccc([N+](=O)[O-])s1)C2=O,-6.02% (active)
14,Nc1nc(N)c2c(ccc3nccc32)[nH]1,62.2%
15,Nc1cc2c(cc1Cl)-c1ccc([N+](=O)[O-])cc1/C2=N\O,63%
16,COc1cc(-c2cc(/C=C/C(=O)c3ccc4c(c3)OCO4)[nH]n2)cc(OC)c1OC,48%
17,COc1ccc(Cl)cc1C(=O)Nc1nc2ccc(Cl)cc2s1,94.9%
18,Cc1cc2c(C)c3cc(C)c(N)cc3nc2cc1N,10.6%
19,O=c1oc2cc(OS(=O)(=O)c3ccccc3)ccc2c2c1CCCCC2,84.8%

# System: K-562 leukemia
# Assay: as above
# Details: 10 µM
row,Compound,growth
1,COc1cc(-c2cc(/C=C3\C(=O)Nc4cc(Cl)ccc43)[nH]n2)cc(OC)c1OC,23.4%
2,CCCCCCc1cc(N=Nc2ccc(S(=O)(=O)Nc3cc(C)nc(C)n3)cc2)c(O)cc1O,93.8%
3,N#CC1=C(Nc2ccccc2Cl)SC(c2ccccc2O)NC1=O (stereo not drawn),102%
4,COc1cc(-c2nc(Nc3nc4ccccc4s3)[nH]c(=O)c2C#N)cc(OC)c1O,100%
5,CCCCCCCCCCCCCCCCCCOCC(COCCOCC[N+]1(CCCCCC(=O)[O-])CCCC1)Oc1ncccn1 (stereo not drawn),19.8%
6,COc1ccc(C2=NN(C(=O)c3ccc(S(C)(=O)=O)cc3)C(c3ccc(OC)c(OC)c3)C2)c(OC)c1 (stereo not drawn),77.2%
7,COc1ccccc1CNCCCN1C(=O)c2ccc3c4c(ccc(c24)C1=O)C(=O)N(CCCN)C3=O,-22.7% (active)
8,Nc1nc(N)c(NC(=O)CNc2ccc(C(=O)O)cc2)c(N)n1,106%
9,c1ccc(CP(Cc2ccccc2)c2ccccc2)cc1,83.4%
10,COC(=O)C1(C)Cc2cc(OC(C)=O)c(OC(C)=O)cc2N1 (stereo not drawn),16%
11,CC(=O)OCc1cc(-c2nc3ccccc3[nH]c2=O)nn1-c1ccc(Cl)cc1,93.4%
12,CC(=O)c1nc2ccccc2n1CCN1CCN(C)CC1,15.3%
13,COc1ccc(-c2nn(-c3cccc(NC(=O)Nc4ccc(Cl)c(C(F)(F)F)c4)c3)cc2-c2ccncc2)cc1Cl,15.4%
14,COc1cc(C(=O)/C=C/c2cc(-c3cc(OC)c(OC)c(OC)c3)n[nH]2)cc(OC)c1OC,4.46% (active)
15,Cc1cccc(NC2=C(C#N)C(=O)NC3(CCCC3)S2)c1,95.3%
16,O=C1/C(=C\c2ccc(F)cc2)CN(C(=O)c2ccccc2)C/C1=C\c1ccc(F)cc1,4.01% (active)
17,COc1cc(-c2cc(/C=C3\C(=O)Nc4ccccc43)[nH]n2)cc(OC)c1OC,31.7%
18,COc1cc(/C=C\c2cc(OC)c(OC)c(OC)c2)cc(NS(=O)(=O)c2ccc(Cl)cc2)c1OC,11.2%
19,S=C1SCC(c2ccccc2)S1 (stereo not drawn),106%
20,CCN(CC)Cc1cc(Nc2ccnc3cc(Cl)ccc23)ccc1OC,45.1%

row,Compound,growth
1,COC(=O)C(C(C[N+](=O)[O-])c1ccccc1)=P(c1ccccc1)(c1ccccc1)c1ccccc1 (stereo not drawn),53.4%
2,O=S(=O)(NCCCNc1nccc(-c2c(-c3ccc(F)cc3)nc3sccn23)n1)c1ccc2ccccc2c1,3.75% (active)
3,CC(=O)N1N=C(c2ccc(Cl)cc2)CC1c1sc(Cl)nc1Cl (stereo not drawn),66.1%
4,O=c1[nH]c2ccc(Cl)cc2c2ccccc12,110%
5,COc1ccc(NC2=NC(C)(CO)CS2)cc1 (stereo not drawn),98.7%
6,N#Cc1ncc(Br)c(NC2CCCCCC2)n1,97.1%
7,O=C(Nc1cccc(-n2cc(-c3ccncc3)c(-c3cc(O)cc(Cl)c3)n2)c1)Nc1ccc(Cl)c(C(F)(F)F)c1,5.24% (active)
8,Nc1ncn(C2OC(CO)C(O)C2O)c(=O)n1 (stereo not drawn),-24% (active)
9,O=C(Nc1nc(-c2ccccc2Cl)cs1)c1cc(-c2ccc(Cl)cc2)nc2ccc(Cl)cc12,14.8%
10,Nc1c(C(=O)Nc2cccc(F)c2)sc2nc3c(cc12)C(=O)CCC3,20.1%
11,COc1ccc(-c2cc(/C=C3\C(=O)Nc4ccc(Cl)cc43)[nH]n2)cc1OC,100%
12,O=C1CC[C@@H]2CCCC[C@@H]2C1,110%
13,COc1ccc2c(c1)O/C(=C\c1ccc([N+](=O)[O-])s1)C2=O,-1.48% (active)
14,Nc1nc(N)c2c(ccc3nccc32)[nH]1,16.6%
15,Nc1cc2c(cc1Cl)-c1ccc([N+](=O)[O-])cc1/C2=N\O,30.5%
16,COc1cc(-c2cc(/C=C/C(=O)c3ccc4c(c3)OCO4)[nH]n2)cc(OC)c1OC,22.3%
17,COc1ccc(Cl)cc1C(=O)Nc1nc2ccc(Cl)cc2s1,86.8%
18,Cc1cc2c(C)c3cc(C)c(N)cc3nc2cc1N,1.18% (active)
19,O=c1oc2cc(OS(=O)(=O)c3ccccc3)ccc2c2c1CCCCC2,37.4%
